Assay results: PubChem BioAssay (NCI)
The panel holds about 83,000 compounds, 20% with a hit somewhere; the sample as a whole holds those more often.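 For each line, cells grew in 96-well plates with the test compound present at a single concentration for 48 hours.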 Calls of active or inactive are those of the source. The calls were made as follows: active = growth percent below 10; inactive = the rest.

Legend:
Assay in all cases: NCI-60 one-dose screen, 48 h (100 = growth as untreated, 0 = no growth, -100 = all killed)
SK-MEL-2 melanoma = settings: 10 µM unless noted
SN12C renal = settings: 10 µM unless noted
UO-31 renal = settings: 10 µM unless noted
TK-10 renal = settings: 10 µM unless noted
ACHN renal = settings: 10 µM unless noted
CAKI-1 renal = settings: 10 µM unless noted
A498 renal = settings: 10 µM unless noted
CCRF-CEM leukemia = settings: 10 µM unless noted
MOLT-4 leukemia = settings: 10 µM unless noted
SR leukemia = settings: 10 µM unless noted
RPMI-8226 leukemia = settings: 10 µM
OVCAR-8 ovarian = settings: 10 µM unless noted
OVCAR-5 ovarian = settings: 10 µM unless noted
OVCAR-4 ovarian = settings: 10 µM unless noted
SK-OV-3 ovarian = settings: 10 µM
IGROV1 ovarian = settings: 10 µM unless noted
OVCAR-3 ovarian = settings: 10 µM unless noted
HS 578T breast = settings: 10 µM unless noted
NCI/ADR-RES ovarian = settings: 10 µM unless noted

Measured: growth

CCCCC(CCCC)(S(=O)(=O)CC)S(=O)(=O)CC
inactive: SK-MEL-2 melanoma 108% | SN12C renal 102% | UO-31 renal 84.6% | TK-10 renal 99.2% | ACHN renal 105% | CAKI-1 renal 93.6% | A498 renal 88.7% | CCRF-CEM leukemia 91.5% | MOLT-4 leukemia 93.6% | SR leukemia 92.3% | RPMI-8226 leukemia 90.8% | OVCAR-8 ovarian 102% | OVCAR-5 ovarian 103% | OVCAR-4 ovarian 110% | SK-OV-3 ovarian 105% | IGROV1 ovarian 104% | OVCAR-3 ovarian 105% | HS 578T breast 104% | NCI/ADR-RES ovarian 102%

COC(=O)[C@@H]1CCCN1C(=O)[C@@H]1CCCN1C(=O)[C@@H](Cc1c[nH]c2ccccc12)NC(=S)Nc1cc(C(F)(F)F)cc(C(F)(F)F)c1
active: SR leukemia -17.5%
inactive: SK-MEL-2 melanoma 39.9% | SN12C renal 65.7% | UO-31 renal 41.4% | TK-10 renal 83.5% | ACHN renal 61.9% | CAKI-1 renal 56.9% | A498 renal 99.6% | CCRF-CEM leukemia 19.9% | MOLT-4 leukemia 22.3% | OVCAR-8 ovarian 67.6% | OVCAR-5 ovarian 91% | OVCAR-4 ovarian 42% | SK-OV-3 ovarian 90.9% | IGROV1 ovarian 36% | OVCAR-3 ovarian 44.1% | HS 578T breast 59.2% | NCI/ADR-RES ovarian 99.8%

O=S(=O)(Nc1ncccn1)c1ccc(Nc2ccc3nnc(-c4ccncc4)n3n2)cc1
inactive: SK-MEL-2 melanoma 125% | SN12C renal 93.9% | UO-31 renal 81% | TK-10 renal 115% | ACHN renal 98.6% | CAKI-1 renal 99.6% | A498 renal 87.5% | CCRF-CEM leukemia 94.3% | MOLT-4 leukemia 109% | SR leukemia 102% | OVCAR-8 ovarian 103% | OVCAR-5 ovarian 94.3% | OVCAR-4 ovarian 93.8% | SK-OV-3 ovarian 103% | IGROV1 ovarian 105% | OVCAR-3 ovarian 104% | HS 578T breast 84.3% | NCI/ADR-RES ovarian 102%

Cc1ccc2c(N/N=C\c3ccco3)cc(C)nc2n1
inactive: SK-MEL-2 melanoma 114% | SN12C renal 77.2% | UO-31 renal 35.1% | TK-10 renal 93.8% | ACHN renal 39.5% | CAKI-1 renal 66% | A498 renal 50.3% | MOLT-4 leukemia 37% | OVCAR-8 ovarian 69.6% | OVCAR-5 ovarian 80.4% | OVCAR-4 ovarian 46.9% | SK-OV-3 ovarian 98.6% | IGROV1 ovarian 49% | OVCAR-3 ovarian 88% | HS 578T breast 86.3% | NCI/ADR-RES ovarian 71.8%
active: CCRF-CEM leukemia 5.24% | SR leukemia -8.66%

COc1ccc(Cn2c(Br)c3c(c2-c2cc(OC)c(OC)c(OC)c2)CCc2sc(N)nc2-3)cc1
inactive: SK-MEL-2 melanoma 50.3% | SN12C renal 31.9% | UO-31 renal 35.2% | TK-10 renal 46.2% | ACHN renal 42.1% | CAKI-1 renal 44.7% | RPMI-8226 leukemia 21.2% | OVCAR-8 ovarian 12.3% | OVCAR-5 ovarian 37.1% | IGROV1 ovarian 36.7%
active: A498 renal -15.8% | CCRF-CEM leukemia 3.52% | MOLT-4 leukemia 8.47% | SR leukemia 4.41% | SK-OV-3 ovarian 3.83% | OVCAR-3 ovarian -25.5% | HS 578T breast 8.13% | NCI/ADR-RES ovarian 3.87%

COc1ncc(F)c(OC)n1
inactive: SK-MEL-2 melanoma 109% | SN12C renal 100% | UO-31 renal 86.9% | TK-10 renal 108% | ACHN renal 100% | CAKI-1 renal 94.5% | A498 renal 110% | CCRF-CEM leukemia 100% | MOLT-4 leukemia 94.7% | SR leukemia 94% | RPMI-8226 leukemia 101% | OVCAR-8 ovarian 97.3% | OVCAR-5 ovarian 97.9% | OVCAR-4 ovarian 90% | SK-OV-3 ovarian 97.8% | IGROV1 ovarian 103% | OVCAR-3 ovarian 114% | HS 578T breast 118% | NCI/ADR-RES ovarian 105%

C=C(C)CCCC(C)CC#N (configuration not stated)
inactive: SK-MEL-2 melanoma 97.4% | SN12C renal 103% | UO-31 renal 83.6% | TK-10 renal 99% | ACHN renal 103% | CAKI-1 renal 98.5% | A498 renal 103% | CCRF-CEM leukemia 96.1% | MOLT-4 leukemia 101% | SR leukemia 90.8% | RPMI-8226 leukemia 102% | OVCAR-8 ovarian 106% | OVCAR-5 ovarian 103% | OVCAR-4 ovarian 105% | SK-OV-3 ovarian 103% | IGROV1 ovarian 107% | OVCAR-3 ovarian 99.8% | HS 578T breast 110% | NCI/ADR-RES ovarian 107%

COc1ccc(-c2nc3sc(C)nn3c2-c2nc3cc(C)c(C)cc3[nH]2)cc1
inactive: SK-MEL-2 melanoma 104% | SN12C renal 87.5% | UO-31 renal 85.9% | TK-10 renal 118% | ACHN renal 89.7% | CAKI-1 renal 89.8% | A498 renal 102% | CCRF-CEM leukemia 85.9% | MOLT-4 leukemia 78.1% | SR leukemia 76.6% | RPMI-8226 leukemia 83.3% | OVCAR-8 ovarian 89.6% | OVCAR-5 ovarian 103% | OVCAR-4 ovarian 94.1% | SK-OV-3 ovarian 99.5% | IGROV1 ovarian 98.4% | OVCAR-3 ovarian 104% | NCI/ADR-RES ovarian 86.6%

O=C(Nc1ccc(F)cc1)c1ccc(C(=O)Nc2ccc(F)cc2)cc1
inactive: SK-MEL-2 melanoma 105% | SN12C renal 102% | UO-31 renal 87.8% | TK-10 renal 108% | ACHN renal 99.8% | CAKI-1 renal 94.2% | A498 renal 90.4% | CCRF-CEM leukemia 102% | MOLT-4 leukemia 94.4% | SR leukemia 94.5% | RPMI-8226 leukemia 113% | OVCAR-8 ovarian 99.6% | OVCAR-5 ovarian 101% | OVCAR-4 ovarian 93.4% | SK-OV-3 ovarian 103% | IGROV1 ovarian 109% | OVCAR-3 ovarian 109% | HS 578T breast 106% | NCI/ADR-RES ovarian 116%

FC(F)(F)c1cc(CNc2nc(Cl)ncc2Br)cc(C(F)(F)F)c1
inactive: SK-MEL-2 melanoma 83.6% | SN12C renal 89.3% | UO-31 renal 67.1% | TK-10 renal 94% | ACHN renal 94.5% | CAKI-1 renal 76.5% | A498 renal 80.2% | CCRF-CEM leukemia 81.4% | MOLT-4 leukemia 82.4% | SR leukemia 38.2% | RPMI-8226 leukemia 70.9% | OVCAR-8 ovarian 91.5% | OVCAR-5 ovarian 96.6% | OVCAR-4 ovarian 98.5% | SK-OV-3 ovarian 81.1% | IGROV1 ovarian 75% | OVCAR-3 ovarian 85.6% | HS 578T breast 54.5% | NCI/ADR-RES ovarian 92.7%

Oc1ccc(Cl)cc1CNc1nc2ccccc2[nH]1
active: CCRF-CEM leukemia -21.4% | MOLT-4 leukemia -25.1% | SR leukemia -31.7% | RPMI-8226 leukemia -21.2% | OVCAR-3 ovarian -73.8%
inactive: SK-MEL-2 melanoma 87.1% | SN12C renal 61.1% | UO-31 renal 56% | TK-10 renal 88.2% | ACHN renal 57% | CAKI-1 renal 64% | A498 renal 59.6% | OVCAR-8 ovarian 42.8% | OVCAR-5 ovarian 98.9% | SK-OV-3 ovarian 87.1% | HS 578T breast 89% | NCI/ADR-RES ovarian 38.6%

O=C(Nc1ccc(Cl)c(Cl)c1)NC(CO)(CO)CO
inactive: SK-MEL-2 melanoma 100% | SN12C renal 102% | UO-31 renal 73.9% | TK-10 renal 113% | ACHN renal 97.7% | CAKI-1 renal 91% | A498 renal 83.8% | CCRF-CEM leukemia 93.3% | MOLT-4 leukemia 98.3% | SR leukemia 101% | RPMI-8226 leukemia 96.7% | OVCAR-8 ovarian 96.8% | OVCAR-5 ovarian 94.7% | OVCAR-4 ovarian 110% | SK-OV-3 ovarian 95.5% | IGROV1 ovarian 100% | OVCAR-3 ovarian 104% | HS 578T breast 96% | NCI/ADR-RES ovarian 100%

Cn1c(=O)c(S(=O)(=O)c2ccccc2)cc2ccc3c(cnn3-c3ccc(Cl)cc3)c21
inactive: SK-MEL-2 melanoma 87.2% | SN12C renal 86.6% | UO-31 renal 52.2% | TK-10 renal 81.5% | ACHN renal 58.2% | CAKI-1 renal 82.8% | A498 renal 53.5% | CCRF-CEM leukemia 95.8% | MOLT-4 leukemia 94.8% | SR leukemia 79% | RPMI-8226 leukemia 75.9% | OVCAR-8 ovarian 60.9% | OVCAR-5 ovarian 94.3% | SK-OV-3 ovarian 69.7% | IGROV1 ovarian 96% | OVCAR-3 ovarian 94.5% | HS 578T breast 69.3% | NCI/ADR-RES ovarian 81.5%

COc1ccc(OC)c2ncccc12
inactive: SK-MEL-2 melanoma 87.5% | SN12C renal 101% | UO-31 renal 64.4% | TK-10 renal 108% | ACHN renal 94.7% | CAKI-1 renal 95.7% | A498 renal 101% | CCRF-CEM leukemia 92.4% | MOLT-4 leukemia 93.1% | SR leukemia 99% | RPMI-8226 leukemia 94.9% | OVCAR-8 ovarian 103% | OVCAR-5 ovarian 107% | SK-OV-3 ovarian 96.7% | IGROV1 ovarian 106% | OVCAR-3 ovarian 110% | HS 578T breast 107% | NCI/ADR-RES ovarian 100%

Cc1cc(Cl)c2c(Cl)ccc(Cl)c2n1
inactive: SK-MEL-2 melanoma 81.4% | SN12C renal 113% | UO-31 renal 89.8% | TK-10 renal 112% | ACHN renal 105% | CAKI-1 renal 95% | A498 renal 104% | CCRF-CEM leukemia 98.7% | MOLT-4 leukemia 95.6% | SR leukemia 91.9% | RPMI-8226 leukemia 107% | OVCAR-8 ovarian 103% | OVCAR-5 ovarian 101% | SK-OV-3 ovarian 97.7% | IGROV1 ovarian 111% | OVCAR-3 ovarian 105% | HS 578T breast 119% | NCI/ADR-RES ovarian 114%

CS(=O)(=O)Nc1cccc(C(=O)NCc2ccc(N3CCOCC3)cc2)c1
inactive: SK-MEL-2 melanoma 96.7% | SN12C renal 107% | UO-31 renal 93% | TK-10 renal 93.3% | ACHN renal 115% | CAKI-1 renal 101% | A498 renal 94% | CCRF-CEM leukemia 99.8% | MOLT-4 leukemia 93.2% | SR leukemia 93.3% | RPMI-8226 leukemia 99.7% | OVCAR-8 ovarian 104% | OVCAR-5 ovarian 107% | OVCAR-4 ovarian 107% | SK-OV-3 ovarian 107% | IGROV1 ovarian 114% | OVCAR-3 ovarian 108% | HS 578T breast 104% | NCI/ADR-RES ovarian 111%

O=C(Nc1ccc(Cl)c(Cl)c1)OCn1ncc2ccc([N+](=O)[O-])cc21
inactive: SK-MEL-2 melanoma 85% | SN12C renal 95.1% | UO-31 renal 45.9% | TK-10 renal 92.9% | ACHN renal 83.5% | CAKI-1 renal 73% | A498 renal 60.1% | CCRF-CEM leukemia 81.8% | MOLT-4 leukemia 70.6% | SR leukemia 76.7% | RPMI-8226 leukemia 83.4% | OVCAR-8 ovarian 89% | OVCAR-5 ovarian 77.5% | SK-OV-3 ovarian 86.2% | IGROV1 ovarian 75.5% | OVCAR-3 ovarian 85.1% | HS 578T breast 75.4% | NCI/ADR-RES ovarian 84.1%
